We go through 95 molecules from PubChem BioAssay AID1851 (National Center for Advancing Translational Sciences (NCATS), 2009).

Values joined by “and” are separate entries in the source; they are usually repeats but may differ in a detail not shown here. Identical values can stand only once. Out of some 16,000 compounds screened, about 5,700 (36%) were called active. Inconclusive results (about 24%) are left out. The list shows a part of the results. Values without a mark were called inactive. Calls come from the whole dose curve; as a rule, active = well fitted curve in the direction sought with a large enough effect; inconclusive = small, poorly fitted or top-dose-only effect, or effect the other way; inactive = no such curve, though single readings can be large or run the other way.

One may read the AC50 as the concentration at which the activity in the assay is half-maximal.
% is set by controls: 0 for no effect and ±100 for the full control effect.

The target in the assay is Cytochrome P450 1A2 (Homo sapiens) (UniProt P05177). In words: Cytochrome panel assay with activity outcomes. The settings on record: recombinant CYP, pro-luciferin dealkylation, luminescence, p450-cyp1a2; series mostly up to 57.1 µM.
Chain of Cytochrome P450 1A2 (Homo sapiens) (P05177 whole entry, looked up): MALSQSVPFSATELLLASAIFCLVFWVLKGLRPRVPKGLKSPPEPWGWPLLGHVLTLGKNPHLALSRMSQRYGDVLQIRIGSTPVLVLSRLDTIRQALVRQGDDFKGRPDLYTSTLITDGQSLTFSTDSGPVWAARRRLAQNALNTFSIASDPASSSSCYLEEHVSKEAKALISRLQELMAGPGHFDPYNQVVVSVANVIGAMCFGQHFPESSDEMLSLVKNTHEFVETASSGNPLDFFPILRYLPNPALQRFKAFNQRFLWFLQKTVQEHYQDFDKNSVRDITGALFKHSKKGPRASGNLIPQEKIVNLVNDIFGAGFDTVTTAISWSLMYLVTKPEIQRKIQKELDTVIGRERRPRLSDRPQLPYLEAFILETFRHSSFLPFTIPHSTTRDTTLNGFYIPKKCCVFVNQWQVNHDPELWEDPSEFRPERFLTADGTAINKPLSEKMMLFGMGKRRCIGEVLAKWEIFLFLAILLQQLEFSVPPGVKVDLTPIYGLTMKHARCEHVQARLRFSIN
As for `C=CCSc1nc(C)cc(/C=C\c2ccccc2)c1C#N`, the AC50 was 2.51 µM (active). Take `CN(C)c1ccc(O)c2c1C[C@H]1C[C@H]3[C@@H](N(C)C)C(=O)C(C(N)=O)=C(O)[C@]3(O)C(=O)C1=C2O`: the AC50 entry was “inactive”.

Take `COc1ccc(-c2nc3cnc(Nc4cccc(OC)c4)nc3n(CCC#N)c2=O)cc1`: the AC50 is 6.31 µM (active). Still for that read-out and setting: the value for `CC1CCN(CCCn2c(=S)[nH]c3ccc(N4CCOCC4)cc3c2=O)CC1` was “inactive”. On the same count and under the same terms, the same measure for `Cc1c(Cl)cccc1NC(=O)CC1NCCNC1=O` (stereo not given): “inactive”; for `Cc1cnnn1-c1ccc(C(=O)CCl)cc1`: 2.82 µM (active). As for `O=P(O)(CCP(=O)(O)c1ccccc1)c1ccccc1`, the activity, negative = inhibition was -14.2% [at 11.4 µM].

Turning to `CCSc1nc2c(c(=O)[nH]1)C(c1ccccn1)C1=C(CC(C)(C)CC1=O)N2` (stereo not given), the AC50 entry is “inactive”. On the same count and under the same terms, the value for `Cc1noc(C)c1-c1cc(N(C)C)ncn1` was 3.16 µM (active); that for `Cc1cc(C)c(NC(=O)C2CCCN2C)c(C)c1` (stereo not given) was “inactive”.

With `COc1ccc(CNc2ncnc3ccc(-c4cccc(C#N)c4)cc23)c(OC)c1`, the concentration at half-maximal activity (AC50) was 3.16 µM (active). Take `O=C(c1ccncc1)N1CCC2(CC1)CCN(c1ccccc1)CC2`: the AC50 entry is “inactive”.

For the molecule `CC1(C)[C@@H]2CC[C@]1(C)[C@@H](OC(=O)/C=C\c1ccccc1)C2`, the activity, negative = inhibition was -3.39% [at 2.29 µM]. As for `Cc1ccccc1NC(=O)c1cnc(Nc2nc3ccccc3s2)nc1C`, the AC50 result is “inactive”. Same read-out and setting: the value for `CCN(CC)c1ccc(SS(=O)(=O)O)cc1` was “inactive”; that for `CCC(C)NS(=O)(=O)c1ccc(OCC(=O)NCC2CCCO2)cc1` (stereo not given) was “inactive”; that for `COC(=O)c1cc2c(ccn2-c2ccc(F)cc2)n1C(C)C` was 1 µM (active). Same read-out and setting: the same measure for `COCCn1c(=O)c(C)nc2cnc(Nc3cccc(OC)c3)nc21`: 1 µM (active); for `O=C(c1ccccc1)c1nn(-c2ccccc2)c(=O)cc1C(F)(F)F`: 0.501 µM (active). On the same count and under the same terms, the value for `c1ccc2cc(C3=NCCN3)ncc2c1` was 0.501 µM (active); that for `CN(Cc1ccccc1)S(=O)(=O)c1ccc(OCC(=O)N2CCOCC2)cc1` was “inactive”; that for `CC(=O)N1N=C(c2cccc([N+](=O)[O-])c2)OC1c1ccc(Cl)cc1Cl` (stereo not given) was 2.51 µM (active). As to `Cc1ccc(-c2nn3c(C)nnc3c3ccccc23)cc1S(=O)(=O)NCCN1CCOCC1`, the AC50 result was “inactive”. The same measure, in the same setting: the same measure for `N[C@@H](CO)C(=O)O`: “inactive”. With `O=C(O)/C=C\C(=O)N1Cc2cc3ccccc3nc2C1`, the activity, negative = inhibition is -16.3% [at 11.4 µM]. Same read-out and setting: the value for `COc1cccc([C@@H]2Oc3ccc(OC)cc3/C(=N/O[C@@H](C)c3cn([C@H]4COC[C@H]4O)nn3)[C@@H]2O)c1` was 8.26% [at 11.4 µM]. As for `Oc1c(CN2CCOCC2)ccc(CN2CCOCC2)c1O`, the activity, negative = inhibition was -11.9% [at 2.29 µM]. Regarding `CN(Cc1ccco1)c1ncncc1-c1cccc(NS(C)(=O)=O)c1`, the concentration at half-maximal activity (AC50) is 15.8 µM (active). The same measure, in the same setting: the same measure for `O=S(=O)(c1ccccc1)N1CCC2(CCN(Cc3ccccc3)CC2)CC1`: “inactive”. Same read-out and setting: the same measure for `CC(=O)N(/N=C/c1cccc(C)c1)c1nc(-c2ccc(Br)cc2)cs1`: 1.41 µM (active); for `CCCC[C@@H]1C[C@H]1C(NC(=O)c1cccs1)c1ccccc1C(F)(F)F` (stereo not given in full): 6.31 µM (active); for `COc1ccccc1CNc1cc(-c2cccc(NS(C)(=O)=O)c2)ncn1`: 15.8 µM (active). Still for that read-out and setting: the value for `COc1ccc(-n2c(=O)cnc3cnc(Oc4ccccc4)nc32)cc1` was 15.8 µM (active); that for `Cc1nc(NC(=O)c2ccccc2)sc1-c1csc(Nc2ccc(Cl)cc2Cl)n1` was “inactive”; that for `COCC(=O)N1CCC[C@@]2(CCN(Cc3ccccc3)C2)C1` was “inactive”.

Consider `COCCNc1ncnc2ccc(-c3ccoc3)cc12`, for which the concentration at half-maximal activity (AC50) is 15.8 µM (active). As to `COc1ncc2nc(-c3cccs3)c(=O)n(C)c2n1`, the AC50 is 2 µM (active). On the same count and under the same terms, the value for `O=C(Cn1nnc(-c2ccccc2)n1)OCc1ccccc1` was 1.78 µM (active); that for `S=c1[nH]nc(-c2ccncc2)n1CC1CCCO1` (stereo not given) was “inactive”. The same measure, in the same setting: the value for `CCNc1ncc2nc(C)c(=O)n(Cc3cccs3)c2n1` was 2 µM (active); that for `CN1/C(=C\C=[N+](C)c2ccccc2)C(C)(C)c2ccccc21` was “inactive”. The same measure, in the same setting: the same measure for `c1ccc2nc(C3=NCCN3)cnc2c1`: 0.398 µM (active). `CCOc1ccc(CNC(=O)C2CC(=O)N(C3CCCC3)C2)cc1OC` (stereo not given): the AC50 result was “inactive”. Consider `Cc1ccc(C)c(-c2cc(C(=O)Nc3nccs3)c3ccccc3n2)c1`, for which the AC50 is 0.891 µM (active). On the same count and under the same terms, the same measure for `CC1(C)NC(=O)N(c2ccc([N+](=O)[O-])c(C(F)(F)F)c2)C1=O`: 3.16 µM (active) and 2.51 µM (active); for `Cc1cc(C)n(Cc2ccc(NC(=O)c3ccc(COc4ccccc4Br)cc3)cc2)n1`: “inactive”; for `CCCNC(=O)CC(NS(=O)(=O)c1ccc(Cl)cc1)c1ccco1` (stereo not given): “inactive”. Still for that read-out and setting: the value for `Fc1ccc(Nc2ccnc(-c3ccccc3C(F)(F)F)n2)cc1` was 2 µM (active). With `Cc1cccc(C)c1NC(=O)Nc1ccc(S(N)(=O)=O)cc1`, the activity, negative = inhibition is -10.8% [at 2.29 µM]. As to `O=C1CCCCCC1C1(O)C(=O)Nc2ccc(Br)cc21` (stereo not given), the AC50 entry is “inactive”.

For the molecule `c1cc(NNc2cccc(-c3nn[nH]n3)c2)cc(-c2nn[nH]n2)c1`, the activity, negative = inhibition is -15.5% [at 2.29 µM]. `CN(CC(=O)O)CC(=O)O`: the activity, negative = inhibition is -5.93% [at 2.29 µM]. Take `COc1ccc(Nc2nnc(-c3ccc(N4CCOCC4)c([N+](=O)[O-])c3)c3ccccc23)cc1`: the AC50 result was “inactive”. Still for that read-out and setting: the same measure for `Cn1cccc1C(=O)N1CCC2(CCN(C(=O)Nc3ccccc3)CC2)CC1`: “inactive”; for `CN(C)S(=O)(=O)c1cc([N+](=O)[O-])ccc1N1CCCCCC1`: 14.1 µM (active); for `CCn1c(SCc2cccc(C)c2)nnc1-c1ccccc1`: 3.55 µM (active). On the same count and under the same terms, the same measure for `COCCn1c(=O)c(-c2cc(F)cc(F)c2)nc2cnc(Oc3ccccc3)nc21`: 5.01 µM (active). As for `COc1ccc(CNn2c(C)nc3ccccc3c2=O)cc1`, the AC50 was 12.6 µM (active). For `S=C1NC2=C(C(c3ccc(Br)cc3)N1)N1CCC2CC1` (stereo not given), the AC50 entry was “inactive”. For `C/C(CCC(=O)OC[C@@H]1O[C@H](C#Cc2ccccc2)C=C[C@@H]1Oc1ccc(C)cc1)=N/O[C@@H](C)c1cn([C@H](CO)Cc2ccccc2)nn1`, the activity, negative = inhibition was -3.36% [at 11.4 µM] and -0.528% [at 11.4 µM]. Take `Cc1ccccc1C(=O)Oc1ccc(Br)cc1C(=S)N1CCCC1`: the AC50 result is “inactive”.

`COC(=O)N1CCC2(CC1)CCN(c1ccccc1)CC2`: the AC50 result is “inactive”. Same read-out and setting: the same measure for `COc1ccccc1CNc1ncncc1-c1ccccc1C(F)(F)F`: 15.8 µM (active); for `COc1cccc(-c2csc(N3CCN(C(=S)Nc4ccccc4)CC3)n2)c1`: 3.16 µM (active); for `CN(C)c1ncc2nc(CCc3ccccc3)c(=O)n(Cc3ccc(F)cc3)c2n1`: 10 µM (active). Turning to `c1cnc(N2CCN(Cc3ccc4c(c3)OCO4)CC2)nc1`, the AC50 is 6.31 µM (active) and 3.16 µM (active) and 2 µM (active). Still for that read-out and setting: the value for `CO[C@@]12C[C@@H](COC(=O)c3cncc(Br)c3)CN(C)[C@H]1Cc1cn(C)c3cccc2c13` was 5.01 µM (active); that for `Cc1noc(C)c1-c1cc(NCc2cccs2)ncn1` was 0.794 µM (active). Still for that read-out and setting: the same measure for `COCC(=O)N1CCC2(CCCN(Cc3cc(C(F)(F)F)cc(C(F)(F)F)c3)C2)CC1`: “inactive”. Same read-out and setting: the same measure for `COC(=O)[C@H](CCSC)NC(=O)NCc1ccccc1F`: “inactive”. As to `CCCN(CCC)S(=O)(=O)c1ccc(C(=O)O)cc1`, the activity, negative = inhibition is 0.818% [at 25.6 µM].

On to `C/C(=N\NC(=S)Nc1cccc(C)c1)c1ccccc1`, for which the AC50 was 0.891 µM (active).

On to `Cc1cnc(CNc2ncncc2-c2cccc(C#N)c2)cn1`, for which the half-maximal activity concentration (AC50) is 12.6 µM (active). On the same count and under the same terms, the value for `Cc1noc(C)c1C(=O)N1CCC2(CCN(Cc3cc(C(F)(F)F)cc(C(F)(F)F)c3)CC2)CC1` was “inactive”; that for `COc1cccc2c1C(=O)c1c(O)c3c(c(O)c1C2=O)C[C@](O)(C(=O)CO)C[C@H]3O[C@@H]1C[C@H](N)[C@H](O)[C@H](C)O1` was “inactive”; that for `CCOc1ccccc1NC(=O)C1=C(C)NC(=O)NC1c1cccc(OC)c1OC` (stereo not given) was “inactive”. Regarding `COc1ccc(NC(=O)N2CC3(CCN(C(=O)c4ccncc4)CC3)C2)cc1`, the AC50 result was “inactive”. The same measure, in the same setting: the same measure for `CC(=O)OCC(=O)[C@@]1(O)CC[C@@H]2[C@H]3CCC4=CC(=O)C=C[C@]4(C)[C@]3(F)[C@@H](O)C[C@@]21C`: “inactive”. Consider `COc1ccc2nc(NC(C)=O)sc2c1`, for which the AC50 is 3.55 µM (active). Turning to `COc1cc(OC)cc(C(=O)NC(=S)Nc2ccc(Cl)c(C(=O)O)c2)c1`, the AC50 entry was “inactive”. The same measure, in the same setting: the value for `CN(C)CCN(Cc1cccs1)c1ccccn1` was “inactive”; that for `COc1cccc(-c2nccc(NC3CCNCC3)n2)c1` was 6.31 µM (active).

Consider `CN1CCN(/C=N/C2=C(C#N)C(c3ccccc3)C3=C(CC(C)(C)CC3=O)O2)CC1` (stereo not given), for which the AC50 entry was “inactive”.

Regarding `COCCn1c(=O)c(-c2cn(C)c3ccccc23)nc2cnc(OCc3ccccc3)nc21`, the half-maximal activity concentration (AC50) is 5.01 µM (active). `CC(=O)N[C@H](Cc1ccc(O)cc1)C(=O)O`: the activity, negative = inhibition was -11.8% [at 11.4 µM].

In the case of `CCCC[C@@H]1CN2[C@H](c3ccc(Br)cc3)[C@H](C)CC[C@H]2C(=O)O1`, the activity, negative = inhibition was 3.25% [at 11.4 µM]. For `CCOC(=O)c1c(C)nc2c(c1-c1ccccc1)C(=O)CCC2`, the AC50 is 0.282 µM (active). For `COc1ccc(N2CCN(C(=S)Nc3cccc(C)c3)CC2)cc1`, the AC50 entry is “inactive”. Same read-out and setting: the same measure for `Cc1ccc(NCC(=O)N/N=C\c2ccc([N+](=O)[O-])o2)cc1`: 1.41 µM (active). On the same count and under the same terms, the same measure for `O=C1Nc2ccc([N+](=O)[O-])cc2C1(O)N1CCCCCC1` (stereo not given): “inactive”; for `COc1ccc(NC(=O)N2CC3(CCN(C(=O)c4csnn4)CC3)C2)cc1`: “inactive”.

As for `C/C(CCC(=O)OC[C@@H]1O[C@H](C#Cc2ccccc2)C=C[C@@H]1Oc1ccc(C)cc1)=N/O[C@@H](C)CN1CCCCc2nc(C)c(C)cc21`, the activity, negative = inhibition is -3.03% [at 11.4 µM].

In the case of `COc1ccc(-c2nsc3c(N4CCCCC4)ncnc23)cc1`, the half-maximal activity concentration (AC50) is 2.82 µM (active). For the molecule `CSc1nsc(SC)c1NC(=O)Nc1ccccn1`, the half-maximal activity concentration (AC50) was 2.51 µM (active). On the same count and under the same terms, the same measure for `CC(=O)c1ccc(OC(=O)C2c3ccccc3Oc3ccccc32)cc1`: 4.47 µM (active).
